Values without a mark were called inactive. How the calls were made is not given here.

Here are results for 39 compounds from PubChem BioAssay.

One test relates to Botulinum neurotoxin type F light chain protease (Clostridium botulinum). Briefly: Clostridium botulinum type F light chain protease inhibitors, microsphere substrate cleavage, validation (AID 588459). The following applies: multiplex microsphere protease substrate cleavage assay, flow cytometry; at 10 µM; active compounds read high. On the technique in general: Flow cytometry measures light scatter and fluorescence of single cells or particles in a stream.
In the case of `Cc1cc(NS(=O)(=O)c2ccc(N)cc2)no1`, the inhibition was 0%.

In the case of `O=C(CCCN1C(=O)/C(=C\c2cccc(Br)c2)SC1=S)Nc1cccnc1`, the inhibition is -1.7%.

Regarding `CN(C)C(=O)C12CCC(C)(c3nc4ccccc4nc31)C2(C)C` (stereo not drawn), the inhibition is -1.3%.

With `CNCCC(Oc1ccc(C(F)(F)F)cc1)c1ccccc1` (stereo not drawn), the inhibition was -3.3%.

As to `CN(C)CCC=C1c2ccccc2CCc2ccccc21`, the inhibition was 1.3%.

Turning to `COc1ccc(C2C3C(C)=NN=C3CC(C)(O)C2C(C)=O)cc1` (stereo not drawn), the inhibition was -2%.

As to `c1cc(-c2ccncc2)ccn1`, the inhibition is 0.7%.

For `CC(C)COc1ccc(Cc2cnc(N)nc2N)cc1`, the inhibition is 5%.

Take `CCn1c(O)c(/C=C2\C=Nc3ccccc32)sc1=O`: the inhibition is 2.3%.

Regarding `CN1CCN(CC/C=C2/c3ccccc3Sc3ccc(S(=O)(=O)N(C)C)cc32)CC1`, the inhibition was 3.2%.

In the case of `Oc1ccc(COCc2ccccc2)c2cccnc12`, the inhibition is -2%.

In the case of `COc1ccc(C(=O)N2c3cc4c(cc3C(C)=CC2(C)C)OCO4)cc1`, the inhibition is 3.7%.

Consider `COc1ccc2cc(CCC(C)=O)ccc2c1`, for which the inhibition is -2.3%.

As for `CCN(CC)CC#CCOC(=O)C(O)(c1ccccc1)C1CCCCC1` (stereo not drawn), the inhibition is -1.7%.

Take `COc1cc(C)nc(-n2nc(C)cc2OC)n1`: the inhibition is 0.2%.

As for `Cc1[nH]c2ccccc2c1/C=C/c1nc2ccccc2c(=O)n1CCO`, the inhibition was 0%.

Regarding `Nc1nc(Cl)nc2c1ncn2[C@H]1C[C@H](O)[C@@H](CO)O1`, the inhibition was -8.7%.

As for `O=C(/C=C/c1ccc2c(c1)OCO2)c1ccccn1`, the inhibition is -2.7%.

In the case of `C#C[C@]1(O)CC[C@H]2[C@@H]3CCC4=CC(=O)CC[C@@H]4[C@H]3CC[C@@]21CC`, the inhibition was -0.6%.

Turning to `C#CCN1C(=O)C(O)(CC(=O)c2ccc(OC)c(OC)c2)c2ccccc21` (stereo not drawn), the inhibition is 2.3%.

Regarding `Cc1ccc(P(=O)(CSC(=N)N)c2ccc(C)cc2)cc1`, the inhibition is -1.3%.

`CCOC(=O)C(=O)N1CCN(c2ccccc2OC)CC1`: the inhibition was 1.5%.

With `O=C(c1cccc2ccccc12)C1CCCN(C(=O)CCN2CCCO2)C1` (stereo not drawn), the inhibition was 1.2%.

`Cc1cc(=O)oc2c(CN(C)Cc3ccccc3)c(O)ccc12`: the inhibition was -0.2%.

`Cc1ncoc1C(=O)N1CCCC(C(=O)c2ccc(-c3ccccc3)c(F)c2)C1` (stereo not drawn): the inhibition is -2.3%.

On to `CN1CCN(C2=Nc3cc(Cl)ccc3Nc3ccccc32)CC1`, for which the inhibition was -0.2%.

Take `NC(N)=NC(N)=NCCc1ccccc1`: the inhibition was -1%.

For `NC(=O)N1c2ccccc2CC(=O)c2ccccc21`, the inhibition is -1.1%.

As for `Cc1cc(/C=N/O)c(C)n1-c1ccc(Br)cc1`, the inhibition was 1.9%.

Consider `OCCN(CCO)c1nc(N2CCCCC2)c2nc(N(CCO)CCO)nc(N3CCCCC3)c2n1`, for which the inhibition was 4.8%.

Take `O=C(O)COc1ccc2occ(C(=O)c3ccccc3)c2c1`: the inhibition was -1.3%.

For `C[C@]12CC[C@H]3C(=CCc4cc(O)ccc43)[C@@H]1CCC2=O`, the inhibition was 0.5%.

Take `Cn1c(=O)c2c(ncn2CCO)n(C)c1=O`: the inhibition is 1.2%.

Take `NS(=O)(=O)c1cc(C2(O)NC(=O)c3ccccc32)ccc1Cl` (stereo not drawn): the inhibition is -0.2%.

For `COc1ccc(C2NC(=O)c3ccccc3N2)cc1OC` (stereo not drawn), the inhibition is -2.5%.

`Cn1c(=O)c2[nH]cnc2n(C)c1=O`: the inhibition is 2.7%.

Turning to `O=C(c1ccc([N+](=O)[O-])cc1)N1CCSC1c1ccccc1Cl` (stereo not drawn), the inhibition was -3.8%.

For `Cc1cccc(N2CCN(C(=S)c3ccccc3)CC2)c1`, the inhibition is 3.3%.

As for `NC12CC3CC(CC(C3)C1)C2`, the inhibition was -1.1%.

The target in a further test is Botulinum neurotoxin type A (Clostridium botulinum) (UniProt P0DPI0). Briefly: BoNT/A light chain protease inhibitors, biochemical, multiplex microsphere flow cytometry, validation set (AID 588460). To be noted: at 10 µM, active compounds read high.
Chain of Botulinum neurotoxin type A (Clostridium botulinum) (P0DPI0 whole entry, looked up): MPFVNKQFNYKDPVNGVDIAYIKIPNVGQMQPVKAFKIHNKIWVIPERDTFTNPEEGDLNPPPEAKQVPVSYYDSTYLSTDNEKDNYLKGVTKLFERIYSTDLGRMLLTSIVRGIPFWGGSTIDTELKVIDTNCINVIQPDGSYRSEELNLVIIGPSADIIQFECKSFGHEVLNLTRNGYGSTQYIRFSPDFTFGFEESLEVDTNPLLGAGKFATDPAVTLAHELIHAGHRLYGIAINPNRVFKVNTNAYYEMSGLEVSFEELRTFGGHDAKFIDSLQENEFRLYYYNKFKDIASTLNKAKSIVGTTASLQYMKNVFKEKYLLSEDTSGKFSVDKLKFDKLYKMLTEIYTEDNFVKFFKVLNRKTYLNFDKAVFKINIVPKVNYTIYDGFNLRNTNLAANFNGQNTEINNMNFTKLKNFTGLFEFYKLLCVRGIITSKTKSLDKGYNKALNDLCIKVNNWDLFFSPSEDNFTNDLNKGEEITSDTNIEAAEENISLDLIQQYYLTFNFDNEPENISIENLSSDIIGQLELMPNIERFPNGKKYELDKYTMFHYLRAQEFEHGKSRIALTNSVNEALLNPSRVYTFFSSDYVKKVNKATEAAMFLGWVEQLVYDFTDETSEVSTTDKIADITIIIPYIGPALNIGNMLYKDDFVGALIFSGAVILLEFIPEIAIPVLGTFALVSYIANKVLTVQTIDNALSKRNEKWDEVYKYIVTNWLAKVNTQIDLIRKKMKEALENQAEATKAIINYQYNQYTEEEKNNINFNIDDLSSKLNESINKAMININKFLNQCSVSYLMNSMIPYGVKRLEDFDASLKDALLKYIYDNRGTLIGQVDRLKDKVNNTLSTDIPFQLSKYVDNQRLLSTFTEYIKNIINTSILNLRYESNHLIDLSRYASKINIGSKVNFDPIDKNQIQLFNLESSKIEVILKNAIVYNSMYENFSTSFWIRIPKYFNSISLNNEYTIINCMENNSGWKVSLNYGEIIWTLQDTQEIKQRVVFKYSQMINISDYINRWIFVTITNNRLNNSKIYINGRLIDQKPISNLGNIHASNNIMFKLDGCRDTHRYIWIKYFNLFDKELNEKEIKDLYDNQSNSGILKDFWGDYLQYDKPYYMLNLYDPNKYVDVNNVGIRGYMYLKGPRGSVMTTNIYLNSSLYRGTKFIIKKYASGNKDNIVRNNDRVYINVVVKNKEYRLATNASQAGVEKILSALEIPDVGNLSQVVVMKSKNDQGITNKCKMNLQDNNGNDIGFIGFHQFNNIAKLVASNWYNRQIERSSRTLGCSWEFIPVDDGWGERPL
Take `Cc1cc(NS(=O)(=O)c2ccc(N)cc2)no1`: the inhibition was 0.1%.

`O=C(CCCN1C(=O)/C(=C\c2cccc(Br)c2)SC1=S)Nc1cccnc1`: the inhibition is -0.3%.

`CN(C)C(=O)C12CCC(C)(c3nc4ccccc4nc31)C2(C)C` (stereo not drawn): the inhibition is -1.5%.

Turning to `CNCCC(Oc1ccc(C(F)(F)F)cc1)c1ccccc1` (stereo not drawn), the inhibition is 0.6%.

Turning to `CN(C)CCC=C1c2ccccc2CCc2ccccc21`, the inhibition is 0.2%.

For `COc1ccc(C2C3C(C)=NN=C3CC(C)(O)C2C(C)=O)cc1` (stereo not drawn), the inhibition was -0.6%.

As to `c1cc(-c2ccncc2)ccn1`, the inhibition is -1.9%.

Turning to `CC(C)COc1ccc(Cc2cnc(N)nc2N)cc1`, the inhibition is 2%.

With `CCn1c(O)c(/C=C2\C=Nc3ccccc32)sc1=O`, the inhibition was 0.3%.

As to `CN1CCN(CC/C=C2/c3ccccc3Sc3ccc(S(=O)(=O)N(C)C)cc32)CC1`, the inhibition was 0.9%.

Take `Oc1ccc(COCc2ccccc2)c2cccnc12`: the inhibition is -3.5%.

With `COc1ccc(C(=O)N2c3cc4c(cc3C(C)=CC2(C)C)OCO4)cc1`, the inhibition was 0%.

Consider `COc1ccc2cc(CCC(C)=O)ccc2c1`, for which the inhibition was 0.4%.

`CCN(CC)CC#CCOC(=O)C(O)(c1ccccc1)C1CCCCC1` (stereo not drawn): the inhibition was 0.6%.

For `COc1cc(C)nc(-n2nc(C)cc2OC)n1`, the inhibition was -1.5%.

For `Cc1[nH]c2ccccc2c1/C=C/c1nc2ccccc2c(=O)n1CCO`, the inhibition was -0.4%.

As for `Nc1nc(Cl)nc2c1ncn2[C@H]1C[C@H](O)[C@@H](CO)O1`, the inhibition was -2.6%.

Regarding `O=C(/C=C/c1ccc2c(c1)OCO2)c1ccccn1`, the inhibition is -0.2%.

Turning to `C#C[C@]1(O)CC[C@H]2[C@@H]3CCC4=CC(=O)CC[C@@H]4[C@H]3CC[C@@]21CC`, the inhibition was -1.3%.

With `C#CCN1C(=O)C(O)(CC(=O)c2ccc(OC)c(OC)c2)c2ccccc21` (stereo not drawn), the inhibition was -1.3%.

On to `Cc1ccc(P(=O)(CSC(=N)N)c2ccc(C)cc2)cc1`, for which the inhibition is -0.5%.

As for `CCOC(=O)C(=O)N1CCN(c2ccccc2OC)CC1`, the inhibition was -1.1%.

For `O=C(c1cccc2ccccc12)C1CCCN(C(=O)CCN2CCCO2)C1` (stereo not drawn), the inhibition is 1.1%.

Regarding `Cc1cc(=O)oc2c(CN(C)Cc3ccccc3)c(O)ccc12`, the inhibition was -0.7%.

`Cc1ncoc1C(=O)N1CCCC(C(=O)c2ccc(-c3ccccc3)c(F)c2)C1` (stereo not drawn): the inhibition is -0.1%.

With `CN1CCN(C2=Nc3cc(Cl)ccc3Nc3ccccc32)CC1`, the inhibition was -0.4%.

On to `NC(N)=NC(N)=NCCc1ccccc1`, for which the inhibition is -0.8%.

As for `NC(=O)N1c2ccccc2CC(=O)c2ccccc21`, the inhibition is 0.3%.

As for `Cc1cc(/C=N/O)c(C)n1-c1ccc(Br)cc1`, the inhibition is 1.1%.

For `OCCN(CCO)c1nc(N2CCCCC2)c2nc(N(CCO)CCO)nc(N3CCCCC3)c2n1`, the inhibition was 0.9%.

Consider `O=C(O)COc1ccc2occ(C(=O)c3ccccc3)c2c1`, for which the inhibition is 0.2%.

Regarding `C[C@]12CC[C@H]3C(=CCc4cc(O)ccc43)[C@@H]1CCC2=O`, the inhibition is -0.6%.

With `Cn1c(=O)c2c(ncn2CCO)n(C)c1=O`, the inhibition is -1.8%.

`NS(=O)(=O)c1cc(C2(O)NC(=O)c3ccccc32)ccc1Cl` (stereo not drawn): the inhibition was -1.6%.

For the compound `COc1ccc(C2NC(=O)c3ccccc3N2)cc1OC` (stereo not drawn), the inhibition was -0.1%.

For the compound `Cn1c(=O)c2[nH]cnc2n(C)c1=O`, the inhibition was -2%.

For the compound `O=C(c1ccc([N+](=O)[O-])cc1)N1CCSC1c1ccccc1Cl` (stereo not drawn), the inhibition was -0.1%.

For the compound `Cc1cccc(N2CCN(C(=S)c3ccccc3)CC2)c1`, the inhibition was -1.9%.

On to `NC12CC3CC(CC(C3)C1)C2`, for which the inhibition is -0.6%.

The inhibition is the change of the read-out against control, counted positive when it falls.
